Source: PubChem
Most compounds without a hit are left out; they make up all but 1.3% or so of the library.
IDE act – boosts human insulin-degrading enzyme activity in HEK cells. FAbeta-B cleavage, fluorescence polarization; 0% vehicle, 100% cell-free pure enzyme wells. hit rate 0.073% among 340,000. activation, % at 5.96 µM. AID 493087;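 active = activation above the mean of all tested compounds plus 3 SD, set per screening campaign, cut at about 17% in these data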
Rin1 Abl inh – human Rin1-Abl interaction inhibition; P00519+Q13671; TR-FRET Rin1/Abl binding, biochemical; inhibition, % at 7.35 µM; hit rate 0.4% among 360,000; in the data active = inhibition above about 5%, passing the limit was not always enough
E coli Lon inh – inhibitors of E. coli Lon protease; P0A9M0; purified E. coli Lon protease, fluorescence polarization; inhibition, % at 7.94 µM; hit rate 0.42% among 360,000; in the data active = inhibition above about 13%, passing the limit was not always enough;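 also: 0% = enzyme with probe and DMSO and 100% = no enzyme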
PKA-R2B act – activates the human PKA-R2B holoenzyme complex. hit rate 0.079% among 340,000. activation, % at 11.4 µM. PKA-R2B holoenzyme dissociation, Cy5-IP20 fluorescence polarization; R2B truncated from residue 108, S112A mutant; 0% DMSO only, 100% 113 µM cGMP. P22694+P31323;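 active = activation above a cutoff set at the mean over all compounds plus 3 SD, cut at about 18% in these data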;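 also: higher means more holoenzyme dissociation and a rise in polarization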
PKA-R1A act – activators of PKA-R1A complex; AID 504707; PKA-R1A dissociation, Cy5-IP20 fluorescence polarization; scaled: DMSO 0%, 113 µM cGMP 100%; activation, % at 11.4 µM; hit rate 0.083% among 340,000;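 active = percent activation above the mean of all tested compounds plus 3 SD, cut at about 19% in these data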;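 also: higher means more PKAc released from R1A so a rise in polarization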
IDE cell inh – inhibitors of human insulin-degrading enzyme in cells; HEK cells, FAbetaB cleavage, fluorescence polarization; inhibition, % at 5.59 µM; hit rate 0.41% among 320,000; AID 434962;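 active = percent inhibition above the average of all tested compounds plus 3 SD, set per screening campaign, cut at about 16% in these data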;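 also: IDE supplied by intact live HEK cells; FP after avidin binding of uncleaved biotin substrate so inhibition keeps polarization high; 0% = DMSO wells and 100% = 60 µM reference IDE inhibitor Ii1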
eLon confirm – E. coli Lon inhibition confirmation; shares compounds with E coli Lon inh; purified E. coli Lon, fluorescence polarization; inhibition, % at 7.94 µM; hit rate 31% among 1,400; AID 602230; in the data active = inhibition above about 16%;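 also: 0% = enzyme with probe and DMSO and 100% = no enzyme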
Active calls of the source: *; x = not tested or not shown.

SMILES	IDE act	Rin1 Abl inh	E coli Lon inh	PKA-R2B act	PKA-R1A act	IDE cell inh	eLon confirm
CC(C)(CC(=O)O)CC(=O)N1CCCN(c2nc3ccc(Cl)cc3s2)CC1	-22	0	-10	5	1	7	x
CC1CCCCN1CCNC(=O)c1cnn2ccccc12 (stereo unspecified)	-4	-2	14*	-11	-13	1	-36
Cc1ccc(/C=C/C(=O)N2CCCN(C(=O)/C=C/c3ccc(C)cc3)CC2)cc1	-18	-2	-62	-11	2	11	x
CC(=O)N1CCN(C2=Nc3cccc4cccc2c34)CC1	2	-9	18*	5	-4	1	23*
N#Cc1ccccc1NC(=O)COC(=O)c1ccc(F)cc1F	3	3	17*	7	10	4	-4
O=c1[nH]c2c(s1)C=Nc1ccccc1N2	2	-15	114*	-9	-7	1	149*
CCOc1nc(N2CCCCC2)nc(-n2cc(-c3ccccc3)nn2)n1	0	-2	16*	5	2	-2	-1
Cc1cc(C)n2nc(C)c(Br)c2n1	3	3	2	12	14	3	x
O=C1c2sccc2-c2cccc3cccc1c23	x	-5	54*	-10	4	x	30*
Cc1cc(C)n2nc3nc4c(cc3c2n1)CCCC4	-5	-4	56*	-3	6	-2	13
CC(C)c1cc(C(=O)N/N=C/c2c[nH]c3ccccc23)n[nH]1	5	-3	25*	4	-4	7	-8
O=c1c2sc3nc(N4CCOCC4)c4c(c3c2nnn1Cc1ccccc1)CCCC4	6	0	-7	-8	-8	3	x
Cc1cc(C)n2nc(C)c(-c3ccccc3)c2n1	1	0	22*	-6	-10	-2	-14
COc1cc(F)ccc1-c1cc(C(=O)Nc2cc(OC)c(OC)c(OC)c2)[nH]n1	x	0	0	x	x	x	x
OCCC1CN(Cc2ccsc2)CCN1C1CCCC1 (stereo unspecified)	-1	-1	20*	-4	5	5	3
COc1ccc(NC(=O)N(C)[C@H]2C[C@H]3c4[nH]c5ccc(-c6ccc(OC)cc6)cc5c4CCN3C(=O)[C@H]2[C@H](C)O)cc1	x	2	-9	-1	3	x	x
CCOc1ccc(-n2c(Cc3cc(=O)[nH]c(=O)[nH]3)nnc2SCC(=O)OC)cc1	3	-2	16*	11	-7	1	13
N#Cc1cccc(NC(=O)c2cc(C3CCCCN3C(=O)c3cccs3)on2)c1 (stereo unspecified)	x	0	15*	x	x	x	-3
CC1(C#N)c2ccccc2C(Br)=CN1C(=O)c1ccccc1 (stereo unspecified)	6	-17	4	-2	-1	-2	x
COc1cccc(-n2c(Cc3cc(=O)[nH]c(=O)[nH]3)nnc2SCC(=O)N2CCCCC2)c1	-5	-1	16*	6	-1	0	23*
COc1cc([N+](=O)[O-])ccc1NC(=O)CN1CCc2cc(OC)c(OC)cc2C1	6	0	42*	9	-7	x	6
COc1ccc(Cn2ccnc2)cc1[N+](=O)[O-]	1	-2	6	-15	-6	0	x
CCN1CC=C2C(C#N)=C(N)C(C#N)(C#N)[C@H](c3cccc(OC)c3OC)[C@H]2C1	0	0	36*	-4	-8	2	14
Cc1cc(C)cc(NC(=O)c2cccc(NC3=NC4CS(=O)(=O)CC4S3)c2)c1 (stereo unspecified)	4	0	-13	-6	-8	1	x
CC(=O)Nc1nc(C)c(Oc2ccccc2)c(=O)[nH]1	3	-1	23*	-4	6	-2	-7
SMILES	IDE act	Rin1 Abl inh	E coli Lon inh	PKA-R2B act	PKA-R1A act	IDE cell inh	eLon confirm
Nc1nnc(SCCOc2ccccc2)s1	7	4	0	8	-6	11	x
CN1CC=C2C(C#N)=C(N)C(C#N)(C#N)[C@H](c3cccc(Cl)c3)C2C1 (stereo partly specified)	-4	-4	23*	-6	-2	2	17*
C=CCN(CC=C)c1nc2ccccc2nc1C(C#N)C(=O)OC(C)C (stereo unspecified)	-4	-3	16*	4	-4	-2	-12
CC(C)(C)c1cc[n+](-c2[nH]c(=O)sc2/C=N/NC([S-])=Nc2ccccc2)cc1	-4	-4	165*	-2	4	4	71*
O=C1NC[C@@H](CCCCN2CCN(CCc3ccc(O)cc3)C(=O)C2=O)N(Cc2ccccc2)C1=O	x	x	1	x	x	x	x
COc1ccc(C2Nc3ccccc3NC3=C2C(=O)CC(C)(C)C3)cc1 (stereo unspecified)	-7	-1	64*	0	-4	2	10
CCOc1ccc(NC(=O)C2(c3ccc(OC)c(OC)c3)CCCC2)cc1	1	-2	6	-1	-8	3	x
Cn1cc(C2CC(c3ccccc3)=NN2C(=O)c2ccccc2)c2ccccc21 (stereo unspecified)	-1	-1	-12	-5	-2	5	x
COc1ccc2nc(-c3ccco3)c(-c3ccco3)nc2c1	-1	2	19*	9	-9	5	-7
O=C(/C=C/c1ccc(OC(F)F)cc1)OCC(=O)N1CCc2ccccc21	11	-2	17*	0	-6	-4	2
CCCCC1=CC2=C(c3ccco3)C(=O)C(C)(OC(=O)c3ccc(OC)cc3)C(=O)C2=CN1CCCCO (stereo unspecified)	0	1	37*	-7	-5	1	2
CCOC(=O)c1sc(=NC(=O)COc2ccc(Cl)cc2)n(C)c1C	-2	0	-2	2	-2	3	x
Oc1cc(CNCc2ccccc2)c(O)cc1CNCc1ccccc1	6	3	52*	-2	-3	x	12
O=C(NCCc1ccccc1)c1cccc(NC(=O)C2CCCC2)c1	-2	-2	16*	-6	-5	x	-1
COc1ccc2nc3cccc(OC)c3nc2c1	3	-4	7	-5	-3	1	x
COc1cc(COCC(O)CN2CCN(CCN3C(=O)c4cccc5cccc(c45)C3=O)CC2)cc(OC)c1OC (stereo unspecified)	0	-8	18*	-4	-11	-5	17*
COC(=O)c1ccc(CSc2ncnc3c2sc2nc(N4CCOCC4)c4c(c23)CCCC4)o1	2	-16	-12	3	-5	0	x
O=C(NCc1ccncc1)Nc1ccc(Cc2ccc(NC(=O)NCc3ccncc3)cc2)cc1	x	3	0	-11	4	x	x
